Screening results from PubChem.
DAX1 inh-1 – inhibits human nuclear receptor DAX1. HEK293 Gal4-DAX1 luciferase reporter, luminescence. AID 504766. actives 0.99% (n = 340,000). P51843. inhibition, % at 6.75 µM;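 active means inhibition above the mean over all tested compounds plus 3 SD, cut at about 4.2% in these data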;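 further: 0% = DAX1-transfected cells with DMSO and 100% = empty-vector control cells with DMSO; inhibition shows as a rise in luminescence from relieved DAX1 repression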
Target sequence (P51843 207-470 limits assumed): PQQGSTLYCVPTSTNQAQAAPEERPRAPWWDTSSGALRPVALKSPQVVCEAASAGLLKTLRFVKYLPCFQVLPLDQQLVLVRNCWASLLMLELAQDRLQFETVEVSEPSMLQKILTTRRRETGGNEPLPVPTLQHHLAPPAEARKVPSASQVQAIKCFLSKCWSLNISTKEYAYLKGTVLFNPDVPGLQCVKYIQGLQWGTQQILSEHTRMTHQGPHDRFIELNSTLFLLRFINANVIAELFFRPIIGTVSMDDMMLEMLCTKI
hgDAF12 agonist – activates the H. glycines DAF-12 receptor ligand-binding domain | actives 1.8% (n = 370,000) | AID 687014 | activation, % at 6.8 µM | HEK293 GAL4-hgDAF12 UAS-luciferase reporter, agonist luminescence; normalized to butyrate control;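 active means activation above a cutoff set at the mean of all screened compounds plus 3 SD, cut at about 10% in these data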;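 further: 0% = DMSO wells and 100% = sodium butyrate wells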
hcDAF-12 act – activators of H. contortus DAF-12 nuclear receptor; HEK293 hcDAF-12 lit1-tk-luc reporter, luminescence; 0% DMSO, 100% Δ7-dafachronic acid; AID 652067; actives 1.4% (n = 370,000); activation, % at 6.8 µM;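 active means activation above the mean of all tested compounds plus 3 SD, cut at about 5.5% in these data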;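 further: 100% = response to 3 µM Δ7-dafachronic acid high control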
ssDAF12 agonist – activates DAF-12 receptor from parasite S. stercoralis | HEK293 ssDAF-12/GRIP1 lit1-tk-luc reporter, luminescence; % of 3 µM dafachronic acid response | activation, % at 6.8 µM | actives 1% (n = 370,000) | AID 652126;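 active means activation above the mean over all tested compounds plus 3 SD, cut at about 0.9% in these data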;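 further: 0% = DMSO-only wells and 100% = 3 µM delta7-dafachronic acid wells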
DAX1 inh-2 – blocks DAX1 repression of SF-1 activated StAR promoter; HEK293T StAR-luciferase reporter, SF-1/DAX-1 repression relief; inhibition, % at 6.8 µM; actives 1.1% (n = 370,000); AID 652010;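 active means inhibition above the mean over all tested compounds plus 3 SD, cut at about 3.6% in these data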;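 further: 0% = DAX-1 cells with DMSO and 100% = cells lacking DAX-1 with DMSO; higher inhibition means more luminescence from relief of DAX-1 repression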
hgDAF12 conf – confirmation of H. glycines DAF-12 agonists | shares compounds with hgDAF12 agonist | HEK293 GAL4-hgDAF12 luciferase reporter, agonist mode; percent of butyrate response | activation, % at 6.8 µM | actives 80% (n = 3,300) | AID 743050;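 active means mean activation over triplicate wells above the hit cutoff derived from the earlier primary screen, cut at about 11% in these data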;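 further: 0% = DMSO low control and 100% = 2 mM sodium butyrate high control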
LXR ag 2 – LXR-beta agonism as DAF-12 counter-screen; activation, % at 6.8 µM; shares compounds with hgDAF12 agonist; 3,300 tested, under 10 active; HEK293 Gal4-LXR luciferase reporter, 24 h;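 active means mean activation of the triplicate above a set limit carried over from the primary screen, none filed active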
Target sequence (P55055 whole entry, looked up, the tested form may be a part): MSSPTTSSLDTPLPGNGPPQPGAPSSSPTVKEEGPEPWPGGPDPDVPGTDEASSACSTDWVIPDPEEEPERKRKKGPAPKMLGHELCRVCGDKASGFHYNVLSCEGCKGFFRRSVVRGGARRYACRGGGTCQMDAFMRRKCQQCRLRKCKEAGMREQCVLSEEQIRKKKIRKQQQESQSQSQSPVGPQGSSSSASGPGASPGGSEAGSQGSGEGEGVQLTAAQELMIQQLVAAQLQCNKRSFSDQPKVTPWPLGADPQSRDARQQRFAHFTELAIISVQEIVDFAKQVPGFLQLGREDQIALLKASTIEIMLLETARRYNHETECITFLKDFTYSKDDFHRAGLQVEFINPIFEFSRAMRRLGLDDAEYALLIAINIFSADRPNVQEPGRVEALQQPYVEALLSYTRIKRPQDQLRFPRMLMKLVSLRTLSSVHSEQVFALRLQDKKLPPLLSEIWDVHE
Starred values were filed as active, the others as inactive; · = no result given. The list is not random: actives were taken first. Their share in the collection is about 4.1%.

SMILES | DAX1 inh-1 | hgDAF12 agonist | hcDAF-12 act | ssDAF12 agonist | DAX1 inh-2 | hgDAF12 conf | LXR ag 2
COc1cccc(-c2noc(-c3cccnc3)n2)c1 | 4.2* | 13.9* | 2.4 | 0.0 | 3.4 | 15.2* | 0.9
Cc1ccc(C)c(C(O)c2ncc(-c3ccccc3)[nH]2)c1 (configuration not stated) | · | -1.7 | -1.9 | -1.8 | -0.5 | · | ·
Fc1ccc(-c2csc(-c3cccnc3)n2)cc1F | 0.8 | 9.9 | 2.7 | -0.7 | 0.2 | · | ·
COCCN1C(=O)C2=C(C1=O)C1N(C)c3ccccc3[C@@]13C[C@@H](CO)N(C(=O)CCC(=O)OC)C3=N2 (some centres not stated) | · | -0.9 | 1.0 | -0.7 | -0.4 | · | ·
Cc1cc(N/C(=C\C(=O)c2ccccc2)c2ccccc2)ccc1Br | · | 1.9 | 0.6 | -0.2 | 1.0 | · | ·
COCCNC(=O)/C(C#N)=C/c1cc(C)n(C2CCCCC2)c1C | 1.8 | 19.6* | 3.5 | 0.1 | 4.0* | 8.5 | 0.6
Cc1ccnc2nc(C(=O)OCCOc3ccc(Cl)cc3)nn12 | 0.0 | 4.2 | -0.5 | -1.1 | -0.1 | · | ·
Cc1occc1C(=O)N/N=C/C=C/c1ccccc1 | 3.8 | 7.5 | 1.2 | -0.1 | 3.6 | · | ·
CSc1ccc(CN2CCC(C)(Oc3cccc(C#N)c3)C2)cc1 (configuration not stated) | · | -3.2 | -0.8 | -1.0 | -1.5 | · | ·
O=C(COc1ccccc1Br)Nc1ccc2c(c1)OCCCO2 | 3.6 | 15.3* | 4.3 | 0.3 | 1.8 | 14.2* | 0.8
COc1ccc2nc(N(CCN(C)C)C(=O)c3ccc4ncsc4c3)sc2c1 | -0.3 | 13.6* | 6.0* | 0.0 | 3.9* | 18.8* | 0.6
COc1cc(NC(=O)C2CCCC2)c(OC)cc1Cl | 0.4 | 1.2 | 1.4 | -1.0 | 0.3 | · | ·
COc1cc(OC)cc(C(=O)O/N=C(\N)c2ccccn2)c1 | · | 13.3* | 2.2 | 0.4 | 0.8 | 13.0* | 0.5
O=C(c1cnsn1)N1CCC(CO)(Cc2cccc(F)c2)CC1 | 1.6 | 15.2* | 2.7 | 0.2 | 1.6 | 9.7 | 0.2
CC(C)C(=O)Nc1ccc(-c2nnc(-c3ccccc3)o2)cc1 | 3.8 | 14.0* | 5.4 | 0.5 | 2.4 | 16.7* | 0.8
Cc1[nH]c2ccccc2c1/C=N/NC(=O)c1cccs1 | 7.9* | 14.0* | 6.1* | 0.9* | 1.9 | 4.6 | 0.1
CCn1ncc(/C=C/C(=O)c2ccccc2)c1C | 2.7 | 16.8* | 3.9 | 0.2 | 1.3 | 12.5* | 0.8
NC(=O)c1ccc(-c2noc(-c3ccccc3F)n2)cc1 | -2.5 | 15.1* | 5.6* | 0.3 | 1.9 | 13.3* | 0.9
Cc1ccc(C)c(N2CCN(c3cnn(-c4nc5ccccc5s4)c(=O)c3Cl)CC2)c1 | 3.2 | 14.2* | 4.7 | 0.3 | 3.7* | 11.8* | 0.6
Cc1ccc(NC(=O)c2scc3c2CCCC3)cc1 | 4.6* | 23.4* | 6.2* | 0.6 | 3.5 | 15.5* | 0.6
O=C1C(C=NCCCN2CCCC2=O)=C(O)c2ccccc21 | 1.9 | 18.6* | 3.9 | -0.3 | 2.1 | 7.5 | 0.3
COC(=O)[C@]12C[C@H](CC(=O)NCCC(C)C)C(=O)N(Cc3cccc4ccccc34)C1=C[C@H](C(C)(C)C)O[C@@H]2C | · | 2.8 | -0.3 | -1.5 | -0.2 | · | ·
O=C(NCCc1ccccc1)c1ccc2nc(N3CCOCC3)sc2c1 | -0.2 | 14.2* | -2.4 | -1.5 | 0.7 | -0.1 | 0.0
Cc1ccc2nc(-c3ccc(SCC(=O)Nc4ccc5c(c4)OCCO5)nc3)[nH]c2c1 | 1.7 | 19.8* | 5.0 | 0.1 | 3.2 | 20.6* | 0.9
Cc1ccc2nc(-c3ccccc3O)c(Nc3ccc4c(c3)OCCO4)n2c1 | 0.4 | 0.1 | 1.6 | -1.2 | -0.1 | · | ·
SMILES | DAX1 inh-1 | hgDAF12 agonist | hcDAF-12 act | ssDAF12 agonist | DAX1 inh-2 | hgDAF12 conf | LXR ag 2
CCNC(=S)Nc1ccc(-c2nc3ccccc3[nH]2)cc1 | 4.2 | 14.1* | 2.0 | -0.9 | 4.4* | 16.9* | 0.6
CCOC(=O)c1ccc(OS(=O)(=O)c2ccccc2)c(OC)c1 | 0.9 | 16.2* | 4.2 | -0.1 | 2.8 | 11.5* | 0.6
O=C(COC(=O)c1c(F)cccc1Cl)NC1CCCC1 | 1.2 | 6.8 | 0.8 | 0.1 | 0.7 | · | ·
Cc1ccc(C)c(C(=O)COc2ccc(C)nc2[N+](=O)[O-])c1 | -0.2 | -1.9 | 1.8 | -0.5 | -0.4 | · | ·
COc1ccc(C2=CCN(C)C(=O)N2c2ccc([N+](=O)[O-])cc2)cc1 | · | 1.6 | -2.5 | 0.0 | -0.3 | · | ·
Cc1cccc(C)c1OCC(=O)N[C@@H](Cc1ccccc1)[C@@H](O)C[C@H](Cc1ccccc1)NC(=O)[C@H](C(C)C)N1CCCNC1=O | · | -3.0 | -1.4 | -0.6 | 0.3 | · | ·
COc1ccc(-c2ccc3oc(-c4ccc(OC)cc4)c(C#CCCO)c3c2)cc1 | 1.5 | 2.8 | -0.8 | -1.3 | -0.5 | · | ·
COc1ccc(C(=O)Nc2cc(C)on2)c(OC)c1 | 0.3 | 14.8* | 3.4 | -0.4 | 1.7 | 12.6* | 0.5
O=C(N/N=C/c1cc2c(cc1Br)OCO2)c1ccccn1 | · | 6.3 | 2.9 | -0.5 | 1.8 | · | ·
O=C(COc1cc(F)ccc1[N+](=O)[O-])NCCN1C(=O)CSC1=O | -0.9 | 23.2* | -1.8 | -0.7 | -0.3 | -1.3 | 0.0
CN1C(=O)CN(CCN2CC(=O)N(C)C(=O)C2)CC1=O | -0.5 | 6.1 | -0.4 | -0.5 | 0.2 | · | ·
C/C(=N/NC(=O)c1ccccc1)c1ccc(NC(=O)C(F)(F)F)cc1 | 1.7 | 14.5* | 3.9 | -0.2 | 2.3 | 5.3 | 0.2
COc1ccc(C2CC(c3ccncc3)=NN2c2ccc(S(N)(=O)=O)cc2)cc1 (configuration not stated) | 3.7 | 26.1* | 4.5 | 0.5 | 2.9 | 21.5* | 0.6
O=C(/C=C/c1c[nH]c2ccccc12)c1ccccc1 | 2.1 | 16.3* | 5.2 | 0.5 | 0.9 | 19.6* | 0.8
Cc1ccc(Nc2n[nH]c(C)c2[N+](=O)[O-])cc1 | 0.9 | 10.3 | 1.6 | 0.2 | 2.7 | · | ·
Cc1ccc(-c2cc3onc(-c4ccccc4)c3c(=O)n2C)cc1 | 2.5 | -3.8 | 0.3 | -1.6 | 1.0 | · | ·
Cc1ccnc(NC(=O)c2cccc(OC(F)F)c2)n1 | -0.6 | 3.6 | 2.0 | -0.3 | 0.4 | · | ·
Cc1ccc(/C=C2\C(=O)Nc3ccccc32)o1 | 0.7 | 2.1 | 5.2 | 0.3 | -0.3 | · | ·
Cc1cc(C)c(S(C)(=O)=O)c(N(C)NC(=O)c2c(F)cccc2F)n1 | 1.5 | -3.1 | 0.2 | -0.9 | 0.0 | · | ·
Fc1ccc(-c2cc(-c3nnc4sc(-c5ccco5)nn34)[nH]n2)cc1 | · | -3.9 | -2.1 | -1.6 | -1.9 | · | ·
C/C(=N\Nc1nncc2ccccc12)c1ccc(OCC(=O)N(C)C)cc1 | 1.1 | 16.2* | 4.9 | -0.2 | 2.1 | 3.9 | 0.2
